Source: PubChem BioAssay (several laboratories)
This is a sample that favours compounds with a hit; in the whole collection about 0.75% have one here.
Mtb BioA inh = blocks M. tuberculosis BioA enzyme activity. purified M. tuberculosis BioA enzyme, plate reader. inhibition, % at 9.99 µM. 360,000 tested, 0.096% active; in the data active = inhibition above about 40%
Mtb hypoxia rep = inhibitors of hypoxia-regulated fluorescent reporter in Mycobacterium tuberculosis; M. tuberculosis hypoxia-regulated fluorescent reporter, fluorescence; fluorescence inhibition, % (test concentration not listed); 300,000 tested, 0.1% active; AID 1159583; in the data active = fluorescence inhibition mostly above about 23%, no sharp cut-off; inactive = mostly below about 17%
ugtP null kill = growth inhibition of S. aureus ugtP deletion strain | growth inhibition, % (concentration not given with the values) | S. aureus RN4220 ugtP deletion, OD600 growth, 16 h | 330,000 tested, 0.54% active; in the data active = growth inhibition above about 68%
Sa RN4220 lethal = kills Staphylococcus aureus RN4220 | AID 1259311 | S. aureus RN4220 growth, OD600, 16 h | 330,000 tested, 0.33% active | inhibition, % (concentration not given with the values); in the data active = inhibition above about 85%
TcdB inh = TcdB glycohydrolase inhibition; inhibition, % at 9.99 µM; 350,000 tested, 0.24% active; TcdB glycohydrolase enzymatic assay, plate reader; in the data active = inhibition above about 10%
Y pestis TopoI = blocks Yersinia pestis topoisomerase I activity | 360,000 tested, 0.064% active | Y. pestis Topo-I cleavage product accumulation, plate reader | activity, % at 10 µM; in the data active = activity above about 50%, passing the limit was not always enough
Large screens that a line does not name were inactive.

CCCC(C#CCCN1C(=O)c2ccccc2C1=O)=C1c2ccccc2C(=O)N1c1ccccc1	none (no result: Mtb BioA inh, TcdB inh, Y pestis TopoI)
Cc1ccc(S(=O)c2snnc2C)cc1 (centres undefined)	none
Cc1ccc(NC(=S)/C(=C(\[O-])c2ccc(Cl)s2)[n+]2cccc(CO)c2)cc1C	none
CC(=O)N1C(C)C=C[C@]1(Cc1ccccc1)C(=O)O (some centres undefined)	none (no result: Mtb BioA inh, TcdB inh, Y pestis TopoI)
C[C@]12NC(Cc3ccccc31)c1ccccc12	none (no result: Mtb BioA inh, TcdB inh, Y pestis TopoI)
COc1ccc(Cl)cc1NC(=O)CN(C)C(=O)c1cc2c(s1)CCCC2	TcdB inh 11.6
CC(CC(=O)Nc1ccc2c(c1)OCCO2)=NNC(=O)C(=O)Nc1ccccc1C	none (no result: Mtb BioA inh, TcdB inh, Y pestis TopoI)
COC(=O)[C@@]12CCCN1C(c1ccc(-c3ccc(C(C)=O)cc3)c(OC)c1)C1C(=O)N(C)C(=O)C12 (some centres undefined)	none (no result: Mtb BioA inh, TcdB inh, Y pestis TopoI)
Nc1nc(NC(=O)c2ccccc2)nn1-c1ccccc1	none
CCOc1cc(C=NNC(=O)c2cccnc2)ccc1O	none (no result: Mtb BioA inh, TcdB inh, Y pestis TopoI)
CC(C)c1ccc(-n2c(-c3ccccc3)c[n+]3c2CCc2ccccc2-3)cc1	ugtP null kill 100.0, Sa RN4220 lethal 96.1 (not shown: Mtb BioA inh, Mtb hypoxia rep)
COc1ccc(NC(=S)NN=Cc2cccn2Cc2ccc(F)cc2)cc1	none (no result: Mtb BioA inh, TcdB inh, Y pestis TopoI)
COc1cc(/C=N/N2C(=O)C3C4C=CC(CC4)C3C2=O)ccc1O (centres undefined)	TcdB inh 18 (no result: Mtb BioA inh, Mtb hypoxia rep, ugtP null kill, Sa RN4220 lethal)
NC(C(=O)NC1C(=O)N2C(C(=O)O)=C(Cl)CSC12)c1ccccc1 (centres undefined)	ugtP null kill 100.2, Sa RN4220 lethal 100.5 (no result: Mtb BioA inh, TcdB inh, Y pestis TopoI)
CCCCCCCCCCCCCCCC[n+]1ccc(C(N)=O)cc1	ugtP null kill 99.7, Sa RN4220 lethal 100.2 (no result: TcdB inh)
CCOC(CCNC(=O)c1cn(CCOC)c(=O)c2c1c1ccccc1n2C)OCC	TcdB inh 21
COc1ccc(-c2c(-c3ccccc3OC)oc3ccccc23)cc1F	ugtP null kill 89.1
C=CCN1C(=O)C(Cc2ccc(F)cc2)SC1=NN=Cc1ccco1 (centres undefined)	none (no result: Mtb BioA inh, TcdB inh, Y pestis TopoI)
O=C1N=C(N2CCOCC2)S/C1=C\c1cccs1	none (no result: Mtb hypoxia rep, ugtP null kill, Sa RN4220 lethal)
O=C(Nc1cc(Cl)ccc1-n1cncn1)c1ccc([N+](=O)[O-])s1	ugtP null kill 101 (no result: TcdB inh)
CC(=O)C(Cl)C(=O)Nc1ccccc1 (centres undefined)	none
CCOC(=O)CSc1nc(C(C)C)nc2sc(C)c(C)c12	ugtP null kill 89 (no result: Mtb BioA inh)
Cc1ccc2nc3c(c(C(=O)O)c2c1)CCC3	none
O=C(Nc1nnc(-c2ccccc2)o1)c1nc2ccccc2s1	ugtP null kill 98, Sa RN4220 lethal 98
COc1cc(C=CC(=O)N2C(=O)c3cccc(N)c3C2=O)cc(OC)c1OC	none (no result: Mtb BioA inh, TcdB inh, Y pestis TopoI)
CC1(C)Cc2nc(N3CCCC3)c(C#N)cc2CO1	none (no result: Mtb BioA inh)
COc1ccc(C=NNC(=O)c2ccncc2)c(OC)c1	none (not shown: Mtb BioA inh, Mtb hypoxia rep, TcdB inh, Y pestis TopoI)
O=C1NN=C2CCCCCCC12 (centres undefined)	TcdB inh 11.0 (no result: Mtb hypoxia rep, ugtP null kill, Sa RN4220 lethal)
CCCn1nc([N+](=O)[O-])c(C(C#N)c2nc3ccccc3o2)c(Cl)c1=O (centres undefined)	none (no result: Mtb BioA inh, TcdB inh)
CC(C)CC(CO)N1CCN(Cc2ccc([N+](=O)[O-])cc2)CCC1=O (centres undefined)	none (no result: Mtb BioA inh, TcdB inh, Y pestis TopoI)
Cc1ccc(C=Nn2c(C)nc3ccccc3c2=O)o1	none (no result: Mtb BioA inh, TcdB inh, Y pestis TopoI)
C/C(C=NNC(=O)Cn1cncn1)=C/c1ccc(C(C)C)cc1	none (no result: Mtb BioA inh, TcdB inh, Y pestis TopoI)
C#CCOCCOCCOCCNc1nc(N2CCN(C(=O)Cn3cc(CCCCN)nn3)CC2)nc(N2CCN(C(=O)C(C)n3cc(CCC(=O)O)nn3)CC2)n1 (centres undefined)	none (no result: Mtb BioA inh, TcdB inh, Y pestis TopoI)
Cc1cc(C)cc(N=c2c([N+](=O)[O-])nn(-c3cccc(Cl)c3)n2O)c1	Sa RN4220 lethal 88 (no result: TcdB inh)
C=CCCC(Cc1ccc(F)cc1)C(=O)OCC(Cc1c[nH]c2ccccc12)NC(=O)C(CC=C)CC(=O)NCCO (centres undefined)	none (no result: Mtb BioA inh, TcdB inh, Y pestis TopoI)
CCOC1OC(C(=O)NCc2ccccc2)=CC(C)C1CCCO (centres undefined)	none (no result: Mtb BioA inh, TcdB inh, Y pestis TopoI)
COc1ccc(Cl)cc1NC(=O)CN(C)C(=O)Cc1ccc2c(c1)CCC2	none
Nc1ncnc2[nH]c(=S)[nH]c12	TcdB inh 15
Nc1ccc(OC(=O)Nc2ccc(O)cc2)cc1	TcdB inh 12
COc1cc(C(=O)Nc2scc(-c3ccccc3)c2C(=O)O)cc(OC)c1OC	TcdB inh 13.1
CN1CCS/C1=C/C=C1\SC(=S)N(CC(=O)O)C1=O	Mtb hypoxia rep 58
COc1ccc(-n2c(-c3ccc(Br)cc3)c[n+]3c2CCc2ccccc2-3)cc1	none (not shown: Mtb BioA inh, Mtb hypoxia rep)
CCCCCCCC[n+]1cccc(C(=O)N(CC)CC)c1	none (no result: Mtb BioA inh)
Cc1cc(C)cc(N2C(=O)NC(=O)/C(=C\c3cccn3-c3ccccc3)C2=O)c1	Y pestis TopoI 53 (no result: Mtb BioA inh, Mtb hypoxia rep, ugtP null kill, Sa RN4220 lethal, TcdB inh)
CC(C)CN1CCC(=O)N(C(CN=[N+]=[N-])Cc2ccccc2)CC1 (centres undefined)	none (no result: Mtb BioA inh, TcdB inh, Y pestis TopoI)
O=C(NN=Cc1ccc(OC(=O)c2ccc(Br)cc2)cc1)c1ccncc1	none (no result: Mtb BioA inh, TcdB inh, Y pestis TopoI)
CCc1cccc(N=c2c([N+](=O)[O-])nn(-c3ccc(Cl)cc3)n2O)c1	ugtP null kill 92, Sa RN4220 lethal 95 (no result: Mtb BioA inh)
CC(=O)c1cccc(NC(=O)CCCOc2ccc(C)cc2)c1	Mtb hypoxia rep active
O=C(Nc1nc(NC(=O)c2ccco2)n(-c2ccccc2)n1)c1ccccc1	Sa RN4220 lethal 92 (no result: TcdB inh)
CCOC(=O)C1=C(CN2CCN(C(=O)c3ccco3)CC2)NC(=O)NC1c1ccc(OC(C)C)cc1 (centres undefined)	Mtb BioA inh 44.3
CCCNC(=O)c1nnsc1S(=O)c1ccc(Cl)cc1 (centres undefined)	ugtP null kill 100, Sa RN4220 lethal 98 (no result: Mtb BioA inh)
Cc1ccc2[nH]c(C)c(C=NNc3nc4ccccc4s3)c2c1	ugtP null kill 99, Sa RN4220 lethal 100 (no result: Mtb BioA inh, TcdB inh, Y pestis TopoI)
CCCCCCCCOC(=O)c1c(CSC(=N)N)n(C)c2cc(Br)c(OC(C)=O)cc12	ugtP null kill 101.0, Sa RN4220 lethal 100.4 (not shown: Mtb hypoxia rep)
COc1cc(-c2c(-c3ccc4c(c3)OCO4)noc2-c2ccsc2)ccc1F	ugtP null kill 87
CCOC(=O)C1=C(c2ccccc2)c2ccccc2OC1C(=O)OCC (centres undefined)	ugtP null kill 89.3
CC(=NNC(=O)c1cnccn1)c1cccs1	none (no result: Mtb BioA inh, TcdB inh, Y pestis TopoI)
Cc1ccc2oc3c(c(=O)c2c1)C(c1cccs1)N(CCCN(C)C)C3=O (centres undefined)	Mtb BioA inh 59.1 (no result: TcdB inh)
CC1CN(C(C)CO)C(=O)c2cc(NC(=O)Nc3ccc(C(F)(F)F)cc3)ccc2OC1CN(C)S(=O)(=O)c1cccs1 (centres undefined)	none (no result: Mtb BioA inh, TcdB inh, Y pestis TopoI)
ClC(Cl)(c1nnnn1-c1ccccc1)c1nnnn1-c1ccccc1	ugtP null kill 100, Sa RN4220 lethal 100 (no result: Mtb BioA inh, TcdB inh)
COc1ccc(NC(=O)COc2ccc(/C=C/c3cc[n+](C)cc3)cc2OC)cc1	none (no result: Mtb BioA inh)
CC(=O)N/C(=C\c1ccccc1)C(=O)Nc1ccc(O)cc1	TcdB inh 13 (no result: Mtb BioA inh)
O=C(OCC(=O)c1ccc(Cl)s1)c1cncc(Br)c1	Mtb hypoxia rep 29
CCOC(=O)c1ccc(-c2c(-c3ccc4c(c3)OCO4)noc2-c2ccsc2)cc1F	ugtP null kill 96
O=[N+]([O-])c1nn(-c2cccc(Cl)c2)n(O)c1=NCc1cccnc1	Mtb hypoxia rep 57 (no result: Mtb BioA inh)
CC(C)OC(=O)C(C)(C)Oc1ccc(C(=O)c2ccc(Cl)cc2)cc1	Y pestis TopoI 52.8
C=CCn1c(SCCN2C(=O)c3ccccc3C2=O)nc2scc(-c3ccc(F)cc3)c2c1=O	none (no result: Mtb BioA inh)
COc1ccc(-c2csc(NC(=O)c3ccccc3F)c2C(=O)O)cc1	TcdB inh 10.6 (no result: Mtb BioA inh)
